From PubChem BioAssay AID1159580 (chemical genetic matrix, 2015)
Values joined by “and” are separate entries in the source; they are usually repeats but may differ in a detail not shown here. Identical values can stand only once. Screen size: about 5,500 compounds; about 2,000 (36%) were called active. About 18% were inconclusive and are not listed. Rule as the data show it: active = normalized growth mostly below about 0.91 (no sharp cut-off); inconclusive = no clear call, values can overlap the other calls; inactive = mostly above about 0.92. Some of the results follow.

Experiment: chemical genetic growth profiling, strain panel (AID 1159580);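 also: tested at 20 µM; growth read once vehicle control cultures reached saturation at 30 °C; 1 = growth at the plate median or of vehicle wells; lower values mean less growth of the strain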
Settings: S. cerevisiae deletion strains, growth OD

Measured: normalized growth

CC(=O)O[C@H]1C[C@@H](OC(C)=O)C(C)(C)C2C[C@@H](OC(C)=O)[C@]3(C)C(CC[C@@]4(C)[C@H](c5ccoc5)OC(=O)[C@H]5O[C@]543)[C@]21C (some centres not stated)
inactive: locus YAL021C, strain ccr4, hits give low values 0.993 | locus YAL026C, strain drs2, hits give low values 0.984 | locus YAL030W, strain snc1, hits give low values 0.993 | locus YBL061C, strain skt5, hits give low values 0.993 | locus YBR009C, strain hhf1, hits give low values 1.02 | locus YBR021W, strain FUR4, hits give low values 0.969 | locus YBR023C, strain chs3, hits give low values 0.996 | locus YBR171W, strain sec66, hits give low values 0.991 | locus YBR229C, strain ROT2, hits give low values 0.992 | locus YBR231C, strain swc5, hits give low values 1.01 | locus YBR279W, strain paf1, hits give low values 1 | locus YCL011C, strain gbp2, hits give low values 1 | locus YCL016C, strain dcc1, hits give low values 0.992 | locus YCL029C, strain bik1, hits give low values 1.01 | locus YCL061C, strain MRC1, hits give low values 1 | locus YCL069W, strain vba3, hits give low values 0.999 | locus YCR088W, strain abp1, hits give low values 1 | locus YDL005C, strain med2, hits give low values 0.993 | locus YDL035C, strain GPR1, hits give low values 1.02 | locus YDL040C, strain nat1, hits give low values 0.999 | locus YDL074C, strain BRE1, hits give low values 1.01 | locus YDL101C, strain DUN1, hits give low values 0.991 | locus YDL134C, strain PPH21, hits give low values 0.994 | locus YDL185W, strain tfp1, hits give low values 1 | locus YDL192W, strain arf1, hits give low values 1.01 | locus YDR001C, strain nth1, hits give low values 0.976 | locus YDR069C, strain doa4, hits give low values 0.975 | locus YDR101C, strain arx1, hits give low values 1.02 | locus YDR137W, strain rgp1, hits give low values 0.963 | locus YDR159W, strain sac3, hits give low values 0.96 | locus YDR162C, strain NBP2, hits give low values 1.02 | locus YDR195W, strain ref2 0.954 | locus YDR297W, strain sur2, hits give low values 0.998 | locus YDR318W, strain mcm21, hits give low values 1.01 | locus YDR334W, strain swr1, hits give low values 0.971 | locus YDR335W, strain msn5, hits give low values 0.993 | locus YDR388W, hits give low values 0.999 | locus YDR392W, strain spt3, hits give low values 0.989 | locus YDR502C, strain sam2, hits give low values 0.998 | locus YEL003W, strain gim4, hits give low values 0.988 | locus YEL037C, strain rad23, hits give low values 0.994 | locus YEL061C, strain CIN8 (second series), hits give low values 0.991 | locus YEL061C, strain CIN8, hits give low values 1.02 | locus YER015W, strain faa2, hits give low values 1 | locus YER016W, strain bim1, hits give low values 0.993 | locus YER110C, hits give low values 1 | locus YER111C, strain swi4, hits give low values 0.988 | locus YER155C, strain BEM2 (second series), hits give low values 0.996 | locus YER155C, strain BEM2, hits give low values 1 | locus YER167W, strain BCK2, hits give low values 0.998 | locus YFR010W, strain ubp6, hits give low values 0.973 | locus YGL078C, strain dbp3, hits give low values 0.997 | locus YGL086W, strain mad1, hits give low values 1.02 | locus YGL167C, strain pmr1, hits give low values 0.987 | locus YGL173C, strain kem1, hits give low values 0.999 | locus YGL227W, strain vid30, hits give low values 1.01 | locus YGL240W, strain doc1, hits give low values 0.999 | locus YGL248W, strain PDE1, hits give low values 0.99 | locus YGL253W, strain hxk2, hits give low values 0.995 | locus YGR078C, strain PAC10, hits give low values 0.991 | locus YGR135W, strain pre9, hits give low values 0.979 | locus YGR252W, strain gcn5, hits give low values 0.966 | locus YHR013C, strain ard1, hits give low values 0.987 | locus YHR027C, strain rpn1, hits give low values 0.968 | locus YHR030C, strain SLT2, hits give low values 0.978 | locus YHR079C, strain IRE1 (second series), hits give low values 0.989 | locus YHR079C, strain IRE1, hits give low values 0.984 | locus YHR094C, strain hxt1, hits give low values 1.01 | locus YHR129C, strain ARP1, hits give low values 1.02 | locus YHR142W, strain chs7, hits give low values 1 | locus YHR200W, strain rpn10, hits give low values 0.995 | locus YIL066C, strain RNR3, hits give low values 1.01 | locus YIL073C, strain SPO22, hits give low values 0.989 | locus YIL125W, strain kgd1, hits give low values 0.996 | locus YIR030C, strain dcg1, hits give low values 1 | locus YJL092W, strain hpr5, hits give low values 1.01 | locus YJL095W, strain BCK1 (second series), hits give low values 0.995 | locus YJL095W, strain BCK1, hits give low values 1.02 and 0.984 | locus YJL115W, strain asf1, hits give low values 0.974 | locus YJL129C, strain trk1, hits give low values 0.979 | locus YJL134W, strain LCB3, hits give low values 1.02 | locus YJL154C, strain vps35, hits give low values 0.98 | locus YJL164C, strain tpk1, hits give low values 0.997 | locus YJL166W, strain qcr8, hits give low values 1.03 | locus YJL168C, strain set2, hits give low values 0.999 | locus YJL187C, strain SWE1 (second series), hits give low values 0.989 | locus YJL187C, strain SWE1, hits give low values 0.999 | locus YJR043C, strain POL32, hits give low values 1.02 | locus YJR066W, strain TOR1, hits give low values 0.932 | locus YKL009W, strain mrt4, hits give low values 1 | locus YKL068W, hits give low values 1.01 | locus YKL160W, strain elf1, hits give low values 1 | locus YKL190W, strain CNB1, hits give low values 1.01 | locus YKR001C, strain vps1, hits give low values 1 | locus YKR026C, strain gcn3, hits give low values 0.995 | locus YKR091W, strain srl3, hits give low values 0.989 | locus YLL001W, strain dnm1, hits give low values 0.988 | locus YLL026W, hits give low values 0.997 | locus YLL041C, strain sdh2, hits give low values 0.987 | locus YLR027C, strain aat2, hits give low values 1.01 | locus YLR039C, strain RIC1, hits give low values 0.981 | locus YLR058C, strain SHM2, hits give low values 1.01 | locus YLR102C, strain apc9, hits give low values 0.999 | locus YLR113W, strain HOG1, hits give low values 1.03 | locus YLR221C, strain rsa3, hits give low values 0.995 | locus YLR258W, strain gsy2, hits give low values 0.998 | locus YLR262C, strain YPT6 (second series), hits give low values 0.969 | locus YLR262C, strain YPT6, hits give low values 0.974 | locus YLR268W, strain sec22, hits give low values 1 | locus YLR320W, strain mms22, hits give low values 1.02 | locus YLR330W, strain CHS5, hits give low values 1.01 | locus YLR342W, strain FKS1, hits give low values 1 | locus YLR357W, strain rsc2, hits give low values 0.997 | locus YLR370C, strain arc18, hits give low values 0.995 | locus YLR371W, strain rom2, hits give low values 1 | locus YLR384C, strain iki3, hits give low values 1.01 | locus YLR418C, strain cdc73, hits give low values 0.996 | locus YML016C, strain PPZ1, hits give low values 1.01 | locus YML032C, strain rad52, hits give low values 1 | locus YML120C, strain ndi1, hits give low values 0.995 | locus YML124C, strain tub3, hits give low values 1 | locus YMR058W, strain fet3, hits give low values 0.985 | locus YMR078C, strain ctf18, hits give low values 0.989 | locus YMR125W, strain sto1, hits give low values 0.983 | locus YMR129W, hits give low values 0.994 | locus YMR205C, strain PFK2, hits give low values 0.988 | locus YMR223W, strain ubp8, hits give low values 0.996 | locus YMR231W, strain pep5, hits give low values 0.981 | locus YMR307W, strain GAS1, hits give low values 0.895 | locus YNL067W, strain RPL9B, hits give low values 1.01 | locus YNL071W, strain lat1, hits give low values 0.992 | locus YNL128W, strain TEP1, hits give low values 1.02 | locus YNL153C, strain GIM3, hits give low values 1.02 | locus YNL183C, strain NPR1, hits give low values 0.93 | locus YNL209W, strain ssb2, hits give low values 0.995 | locus YNL233W, strain BNI4, hits give low values 0.974 | locus YNL248C, strain rpa49, hits give low values 0.971 | locus YNL250W, strain rad50, hits give low values 0.98 | locus YNL271C, strain bni1, hits give low values 1 | locus YNL298W, strain CLA4, hits give low values 1.01 | locus YNL307C, strain MCK1, hits give low values 0.986 | locus YNL322C, strain KRE1 (second series), hits give low values 0.999 | locus YNR049C, strain mso1, hits give low values 0.991 | locus YNR052C, strain pop2, hits give low values 0.996 | locus YOL012C, strain htz1 1 | locus YOL147C, strain pex11, hits give low values 0.999 | locus YOR001W, strain rrp6, hits give low values 0.979 | locus YOR061W, strain CKA2, hits give low values 0.997 | locus YOR069W, strain VPS5, hits give low values 0.991 | locus YOR070C, strain gyp1, hits give low values 0.986 | locus YOR080W, strain dia2, hits give low values 0.997 | locus YOR083W, strain WHI5, hits give low values 1 | locus YOR106W, strain vam3, hits give low values 0.983 | locus YOR136W, strain idh2, hits give low values 0.996 | locus YOR144C, strain elg1, hits give low values 1 | locus YOR184W, strain ser1, hits give low values 1 | locus YOR231W, strain MKK1, hits give low values 0.987 | locus YOR265W, strain rbl2, hits give low values 0.989 | locus YOR270C, strain vph1, hits give low values 0.858 | locus YOR290C, strain snf2, hits give low values 0.994 | locus YOR316C, strain cot1, hits give low values 0.999 | locus YPL051W, strain arl3, hits give low values 1 | locus YPL055C, strain LGE1, hits give low values 1.02 | locus YPL078C, strain atp4, hits give low values 1.01 | locus YPL106C, strain sse1, hits give low values 1.05 | locus YPL240C, strain hsp82, hits give low values 0.994 | locus YPL256C, strain CLN2, hits give low values 0.989 | locus YPR119W, strain clb2, hits give low values 1.01 | locus YPR141C, strain kar3, hits give low values 0.996 | locus YPR163C, strain tif3, hits give low values 1 | locus YPR167C, strain met16, hits give low values 1 | strain wtn01, hits give low values 1
